Assay results: PubChem BioAssay AID434973 (Sanford-Burnham Center for Chemical Genomics, 2010)
Out of some 330,000 compounds screened, about 4,900 (1.5%) were called active. The sample holds actives, similar compounds and a random draw of the others, so the mix is not that of the screen. A number with no mark means an inactive call.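 Rule for the calls: active = inhibition above about 50% at the single test dose (limit read from the data); inactive = the rest.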

What follows are compounds tested against Sentrin-specific protease 7 (Homo sapiens) (UniProt Q9BQF6) (assay: blockers of human SENP7 peptidase activity – biochemical, luminescence, uHTS, primary screen (AID 434973;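 note: plate controls were DMSO with enzyme for no effect and no enzyme buffer wells for full effect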)). Conditions: recombinant SENP7, Z-RLRGG-aminoluciferin luminescence, 40 min; at 5 µM; hits give high values.

SMILES | inhibition
Cc1noc(C)c1C(=O)NCCc1ccc(S(N)(=O)=O)cc1 | 10.1%
CCN(CC)C(=O)Cn1cc(S(=O)(=O)CC(=O)NCc2ccc3c(c2)OCO3)c2ccccc21 | -2.79%
O=C(O)c1ccc(N/N=C/c2ccc3ncccc3c2)cc1 | 99.3% (active)
COc1ccc([N+](=O)[O-])cc1NC(=O)c1ccc(N(Cc2ccccc2C)S(C)(=O)=O)cc1 | 2.86%
Cc1cc(C(=O)N/N=C\C(Br)=C\c2ccccc2)c(C)o1 | 21.1%
CCOC(=O)C(NC(=O)CC(C)C)(Nc1sc2c(c1C(N)=O)CCCC2)C(F)(F)F (configuration not stated) | -5.57%
COc1cccc(C(=O)Nc2nc3ccc(S(C)(=O)=O)cc3s2)c1 | 91.1% (active)
COc1cc(S(=O)(=O)N2CCN=C2c2ccccc2)ccc1Cl | -10%
Cc1ccc(C(=O)NCC(=O)O)s1 | -11.9%
COc1ccc(C(=O)NC(=S)Nc2ccc(Cl)cn2)cc1OC | -7.53%
COc1ccc(N2CCN(C(=O)c3ccc4c(Cl)c5c(nc4c3)CCCC5)CC2)cc1 | -4.91%
C/C(=N\NC(=O)c1ccc(C)cc1)C1C(=O)c2ccccc2C1=O | 77.1% (active)
Cc1cc(C)nc(NC(=O)c2cccc([N+](=O)[O-])c2)c1 | 2.66%
CCCc1cc(C(=O)Nc2ccc(C(=O)OC)cc2)cs1 | -0.862%
CCOc1ccc2nc(C(=O)N3CCCC(C)C3)sc2c1 (configuration not stated) | 67.4% (active)
Cc1occc1C(=O)Nc1cccc(Cn2cccn2)c1 | 8.79%
COC(=O)[C@]1(Cc2ccccc2)N[C@H](CN(C)S(=O)(=O)c2ccc(F)cc2)[C@@H]2C(=O)N(Cc3ccccc3)C(=O)[C@@H]21 | 1.87%
CC1Cc2ccccc2N1C1=CC(=O)CC(C)(C)C1 (configuration not stated) | -3.44%
CNC(=S)Nc1ccc([N+](=O)[O-])cc1 | -6.08%
O=C(O)c1ccccc1NC(=S)NC(NC(=O)c1ccccc1[N+](=O)[O-])C(Cl)(Cl)Cl (configuration not stated) | 14%
Cc1ccc(OC(=O)c2cc3ccccc3o2)cc1 | 80.7% (active)
COc1ccccc1CN(C)C(=O)c1cc2ccccc2o1 | 6.76%
O=C(COC(=O)c1cccnc1Cl)NC(=O)NC1CCCCC1 | -2.4%

SMILES | inhibition
Cc1noc(C)c1CSCC(=O)Nc1nc2ccc(Oc3ccccc3)cc2s1 | 7.89%
COc1ccc(-n2cnnc2SCC(=O)Nc2cccc([N+](=O)[O-])c2)cc1 | -4.85%
O=C(O)c1ccc(N=NN2CCOCC2)cc1 | -2.47%
CCOC(=O)C1=NNC2(c3ccc(Cl)cc3)C(=O)N(c3cc(C)cc(C)c3)C(=O)C12 (configuration not stated) | 6.05%
COc1ccc(NC(=O)C2COc3ccccc3O2)cc1 (configuration not stated) | -20.8%
Cc1ccccc1Nc1scc(-c2ccc(Br)cc2)[n+]1-c1ccccc1C | 0.441%
O=C(NCc1cccnc1)C(=O)Nc1nc(-c2ccccc2)cs1 | 3.71%
CCc1ccc(Oc2coc3cc(O)ccc3c2=O)cc1 | -2.69%
Cc1ccccc1Nc1nc(-c2cccnc2)cs1 | 54.3% (active)
O=C(CNCCC1=CCCCC1)Nc1ccccc1N1CCCCCC1 | -5.33%
COc1ccc(OC)c2sc(NC(=O)C3COc4ccccc4O3)nc12 (configuration not stated) | -4.59%
COc1cccc(NCCC(=O)c2cccc([N+](=O)[O-])c2)c1 | 13.1%
CC(=O)c1sc(NC(=O)c2ccc(C)cc2)nc1C | 71.5% (active)
CCOC(=O)c1cnc2[nH]c3ccccc3n2c1=O | 83.7% (active)
COc1ccc(C(=O)NC2=NCCS2)c(OC)c1 | 24.6%
C(=N\Nc1ccc2ccccc2n1)/c1ccc2c(c1)OCO2 | 96.1% (active)
O=S(=O)(NCC1CC1)c1ccc(F)c(Cl)c1 | 2.72%
Nc1ccc(-c2nnc(-c3ccccc3)o2)cc1 | 49.9%
COc1cc(SC)ccc1C(=O)Nc1cc(C)ccn1 | 60.6% (active)
CN1C/C(=C/c2cccs2)C(=O)/C(=C\c2cccs2)C1 | 7.35%
O=C(Nc1ccc(NC(=O)c2cccs2)cc1)c1ccc2ccccc2c1 | -6.64%
Nc1nc(SCc2cccc(Br)c2)n[nH]1 | 0.492%
Cc1ccccc1NC(=O)C(C)OC(=O)CCC(=O)N(CC(C)C)c1c(N)n(CC(C)C)c(=O)[nH]c1=O (configuration not stated) | 9.72%

SMILES | inhibition
COc1ccc(N2C(=O)CCC(C(=O)Nc3ccccn3)C2c2ccc(OC)c(OC)c2)cc1 (configuration not stated) | 9.84%
CCOC(=O)c1ccc(Nc2cc3ccccc3c(=O)[nH]2)cc1 | 84.1% (active)
N#C/C=C/N1CCN(Cc2ccc3c(c2)OCO3)CC1 | -6.74%
O=[N+]([O-])c1ccccc1N/N=C1\CCc2ccccc21 | 54% (active)
OC(COCC1COc2ccccc2O1)CN1CCN(c2ccc(F)cc2)CC1 (configuration not stated) | -0.332%
CCc1nnc(NC(=O)c2c(O)c3c([nH]c2=O)CCCC3)s1 | -5.71%
CN(C)S(=O)(=O)c1cc(C(=O)Nc2ccn(C)n2)c(Cl)cc1Cl | -0.713%
O=C(Nc1ncccc1O)c1ccc(C(=O)c2ccccc2)cc1 | -3.01%
CSc1ccc(C#N)cc1NC(=O)c1ccc(Cl)cc1 | 0.394%
Cc1ccc(-c2nc(-c3ccncc3)no2)c(C)c1 | 42.5%
O=C1/C(=C/c2coc3ccc(O)cc3c2=O)SC(=S)N1c1ccccc1 | -27.4%
CCOc1ccc(NC(=S)N2CCC(NC(=O)c3ccccc3)CC2)cc1 | -5.22%
CN1C(=O)/C(=C\c2cc(Br)cs2)c2ccccc21 | 80.9% (active)
COc1cc(NC(=O)c2cccs2)ccc1NC(=O)c1ccccc1Cl | -1.86%
Cn1c(NC(=O)c2ccccc2)nc2ccccc21 | 77.2% (active)
COCn1c(C(O)c2ccccc2)cc2ccccc21 (configuration not stated) | 12.5%
COc1ccc(CNC(=O)COc2ccccc2C(=O)c2cnn(-c3ccccc3)c2)cc1OC | 60.9% (active)
CSCCNCc1cn(-c2ccc(F)cc2F)nc1-c1ccccc1C | 8.28%
CC(=O)Nc1ccc(NC(=O)CSc2nnc(COc3ccccc3C)n2CC2CCCO2)cc1 (configuration not stated) | 5.76%
O=C(Nc1ccccc1F)c1ccc2c(c1)OCO2 | 67.5% (active)
Cc1ccc(NC(=O)Nc2nnc(-c3ccncc3)s2)cc1 | -3.06%
